Hit rate of the full screen: of about 39,000 compounds, about 3,300 (8.5%) were called active. This excerpt belongs to a sample that is enriched for actives.
The compounds below were run on HepG2 (assay: cytotoxicity call (relative viability < 0.9)). Conditions: 10 µM.

SMILES | cytotoxicity call
CCc1c(C(=O)OC)nnc2cc(C)nn12 | inactive
CCC1(O)CC2CN(CCc3c([nH]c4ccccc34)C(C(=O)OC)(c3cc4c(cc3OC)N(C)C3C(O)(C(=O)OC)C(OC(C)=O)C5(CC)C=CCN6CCC43C65)C2)C1.O=S(=O)(O)O (configuration not stated) | active
C[C@H]([C@@H](N)C(=O)N[C@H](C(=O)O)[C@H]1O[C@@H](n2ccc(O)cc2=O)[C@@H](O)[C@H]1O)[C@@H](C)c1ccc(O)cn1 | inactive
Cc1nc2ccccc2n1Cc1ccc(Cl)cc1 | active
O=C(C[C@@H]1CC[C@@H](NC(=O)CN2CCOCC2)[C@H](CO)O1)NCc1cccc(F)c1 | inactive
CN(C)CCCCCCNC(=O)[C@@H]1C[C@@H]2C(=O)N[C@@H](CCCC[N+](C)(C)C)C(=O)N2[C@@H]1c1cccc(OCCO)c1 | inactive
O=C1O[C@H](c2ccccc2)[C@H](c2ccccc2)N2[C@H]1[C@@H](C(=O)O)[C@]1(C(=O)Nc3ccc(C#CC4=CCCCC4)cc31)[C@H]2C1CCCCC1 | active
CC(C)(C)S(=O)N1Cc2cc(C(=O)Nc3ccc(-c4ccccc4)cc3)nc(-c3cccc(C#CCC4CCCC4)c3)c2[C@@H]1CCO (some centres not stated) | inactive
C[C@@H]1CCCCO[C@H](CN(C)C(=O)Nc2ccc(C(F)(F)F)cc2)[C@@H](C)CN([C@@H](C)CO)C(=O)c2cc(NC(=O)Nc3ccccc3)ccc2O1 | active
COc1ccc(CN(C)C[C@@H]2OCCCC[C@H](C)Oc3ccc(NC(=O)Nc4ccccc4)cc3C(=O)N([C@@H](C)CO)C[C@@H]2C)cc1 | inactive
C[C@H](CO)N1C[C@H](C)[C@@H](CN(C)CC2CCOCC2)Oc2cc(-c3cccnc3)ccc2S1(=O)=O | inactive
C[C@H](CO)N1C[C@H](C)[C@@H](CN(C)S(=O)(=O)c2cn(C)cn2)Oc2ccc(NS(=O)(=O)c3cn(C)cn3)cc2C1=O | inactive
C[C@H]1CN([C@@H](C)CO)C(=O)c2cccc(NC(=O)C3CC3)c2O[C@@H]1CN(C)C(=O)NC1CCCCC1 | inactive
O=C(C[C@H]1C[C@H]2c3cc(NS(=O)(=O)c4ccc(F)cc4)ccc3O[C@H]2[C@H](CO)O1)NCc1cccnc1 | inactive
O=C(O)CN1C(=O)c2cccc3cccc(c23)C1=O | inactive
O=C(C[C@H]1C[C@H]2c3cc(NC(=O)Nc4ccc(C(F)(F)F)cc4)ccc3O[C@H]2[C@@H](CO)O1)NCCc1ccccc1 | inactive
Cc1ccc(S(=O)(=O)Nc2ccc3c(c2)C(=O)N([C@@H](C)CO)C[C@@H](C)[C@@H](CN(C)CC2CCCCC2)OCCCC[C@@H](C)O3)cc1 | active
Cc1ccc(S(=O)(=O)Nc2ccc3c(c2)C(=O)N([C@@H](C)CO)C[C@H](C)[C@H](CN(C)C(=O)NC2CCCCC2)OCCCC[C@H](C)O3)cc1 | inactive
C[C@@H]1CN([C@H](C)CO)C(=O)c2cc(NC(=O)Nc3ccc4c(c3)OCO4)ccc2O[C@@H]1CN(C)C(=O)Nc1cccc2ccccc12 | inactive
C[C@@H]1CN([C@@H](C)CO)C(=O)Cc2cc(NC(=O)Nc3ccc(F)cc3)ccc2O[C@@H]1CN(C)Cc1ccc(C(=O)Nc2ccccc2N)cc1 | active
C[C@H](CO)N1C[C@H](C)[C@H](CN(C)C(=O)Nc2ccc3c(c2)OCO3)Oc2c(NC(=O)Nc3ccc(C(F)(F)F)cc3)cccc2C1=O | active

SMILES | cytotoxicity call
NC(=O)N1C(=O)[C@H]2[C@H](C1=O)[C@H]1C=C(CCCO)[C@@H]2[C@H](c2cccs2)N1Cc1cc2c(cc1Br)OCO2 | inactive
COC(=O)c1cc(=O)n2ccccc2c1C#N | inactive
C[C@@H]1CN([C@H](C)CO)C(=O)c2cc(NC(=O)Nc3ccc(C(F)(F)F)cc3)ccc2O[C@@H](C)CCCCO[C@@H]1CN(C)S(=O)(=O)c1cn(C)cn1 | inactive
C[C@@H]1CCCCO[C@H](CN(C)Cc2ccc(C(F)(F)F)cc2)[C@H](C)CN([C@H](C)CO)C(=O)c2cc(NC(=O)Nc3ccc(F)cc3)ccc2O1 | active
C[C@H]1CN([C@@H](C)CO)C(=O)Cc2cc(NC(=O)Cn3cnnn3)ccc2O[C@H]1CN(C)S(=O)(=O)c1cccs1 | inactive
C[C@H]1CN([C@@H](C)CO)C(=O)c2cc(NC(=O)Nc3cccc4ccccc34)ccc2O[C@@H]1CN(C)Cc1ccc(C(F)(F)F)cc1 | inactive
Cc1noc(C)c1S(=O)(=O)N(C)C[C@@H]1Oc2ccc(NS(=O)(=O)c3ccccc3)cc2C(=O)N([C@H](C)CO)C[C@@H]1C | inactive
COc1ccc(NC(=O)Nc2ccc3c(c2)C(=O)N([C@@H](C)CO)C[C@H](C)[C@@H](CN(C)CC2CCCCC2)OCCCC[C@H](C)O3)cc1 | inactive
COc1cccc(S(=O)(=O)N(C)C[C@H]2Oc3cc(C4=CCCC4)ccc3S(=O)(=O)N([C@@H](C)CO)C[C@@H]2C)c1 | inactive
CCOC(=O)[C@H]1C/C=C/C[C@H](C(=O)OCC)C(=O)O[C@H]2[C@@H](OC)O[C@H](CO)[C@@H](OC(=O)Nc3cccc(F)c3)[C@@H]2OC1=O | active
COc1ccc(S(=O)(=O)Nc2ccc3c(c2)C(=O)N([C@H](C)CO)C[C@H](C)[C@H](CN(C)C(=O)c2ccccc2)OCCCC[C@H](C)O3)cc1 | inactive
Cc1ccc(S(=O)(=O)NCC[C@H]2CC[C@H](NS(=O)(=O)c3ccccc3Cl)[C@H](CO)O2)cc1 | inactive
O=C(CCCCCCC(=O)Nc1ccccc1O)N/N=C/[C@H](O)[C@@H](O)[C@H](O[C@@H]1O[C@H](CO)[C@H](O)[C@H](O)[C@H]1O)[C@H](O)CO | inactive
NCc1ccccc1-c1ccco1 | inactive
O=c1cc(-c2ccccc2)ss1 | inactive
C[C@H]1O[C@@H](OC[C@H]2O[C@@H](Oc3c(-c4ccc(O)c(O)c4)oc4cc(O)cc(O)c4c3=O)[C@@H](O)[C@@H](O)[C@@H]2O)[C@@H](O)[C@@H](O)[C@@H]1O | inactive
C[C@@H]1CN([C@@H](C)CO)C(=O)c2ccccc2-c2ccccc2CO[C@@H]1CN(C)S(=O)(=O)c1cn(C)cn1 | inactive
N#Cc1c(-c2ccccc2)no[n+]1[O-] | inactive
C[C@H]1CN([C@@H](C)CO)C(=O)c2cccc(NC(=O)c3cnccn3)c2O[C@@H]1CN(C)C(=O)Nc1ccc(F)cc1 | inactive
CCOC(=O)CN1C(=O)c2ccccc2C1=O | inactive
COCCNC(=O)C[C@@H]1CC[C@@H]2[C@H](COC[C@@H](O)CN2S(=O)(=O)c2ccccc2C)O1 | inactive

— the antibiotic and cytotoxicity screens of Wong et al. (2023)
